# Experimental data: article PMC5540273 (PLoS ONE, 2017)
# Read-outs that look alike come from different tables or passages of the source.
# Columns and labels:
# STK16 = conditions: concentration: 1 μM, replicates: in singlicate; n = 1
# STK33 = conditions: concentration: 1 μM, replicates: in singlicate; n = 1
# STK35 = conditions: concentration: 1 μM, replicates: in singlicate; n = 1
# STK36 = conditions: concentration: 1 μM, replicates: in singlicate; n = 1
# STK39 = conditions: concentration: 1 μM, replicates: in singlicate; n = 1
# SYK = conditions: concentration: 1 μM, replicates: in singlicate; n = 1
# SgK110 = conditions: concentration: 1 μM, replicates: in singlicate; n = 1
# TAK1 = tested on: T1, TAK1; conditions: concentration: 1 μM, replicates: in singlicate; n = 1
# T1 construct: gene MAP3K7
# TAOK1 = conditions: concentration: 1 μM, replicates: in singlicate; n = 1
# TAOK2 = conditions: concentration: 1 μM, replicates: in singlicate; n = 1
# TAOK3 = conditions: concentration: 1 μM, replicates: in singlicate; n = 1
# TBK1 = conditions: concentration: 1 μM, replicates: in singlicate; n = 1
# TEC = conditions: concentration: 1 μM, replicates: in singlicate; n = 1
# TESK1 = conditions: concentration: 1 μM, replicates: in singlicate; n = 1
# TGFBR1 = conditions: n = 1
# TGFBR2 = conditions: concentration: 1 μM, replicates: in singlicate; n = 1
# TIE1 = conditions: concentration: 1 μM, replicates: in singlicate; n = 1
# TIE2 = tested on: T2, TIE2; conditions: concentration: 1 μM, replicates: in singlicate; n = 1
# T2 construct: gene TEK
# TLK1 = conditions: concentration: 1 μM, replicates: in singlicate; n = 1
# TLK2 = conditions: concentration: 1 μM, replicates: in singlicate; n = 1
# [1] = concentration: 1 μM, replicates: in singlicate
# 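Further: KINOMEscan kinase panel screen.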
smiles,measurement,setting,value
COc1ccc(Nc2nccc(-c3cccc(NC(=O)c4cc5cc(F)ccc5[nH]4)c3)n2)cc1 [GSK1229782],%Inh,STK16,22%
same,%Inh,STK33,5%
same,%Inh,STK35,0%
same,%Inh,STK36,0%
same,%Inh,STK39,4%
same,%Inh,SYK,49%
same,%Inh,SgK110,0%
same,%Inh,TAK1,64%
same,%Inh,TAOK1,2%
same,%Inh,TAOK2,0%
same,%Inh,TAOK3,0%
same,%Inh,TBK1,24%
same,%Inh,TEC,19%
same,%Inh,TESK1,34%
same,%Inh,TGFBR1; [1],17%
same,%Inh,TGFBR2,10%
same,%Inh,TIE1,0%
same,%Inh,TIE2,17%
same,%Inh,TLK1,4%
same,%Inh,TLK2,0%
Cl.NC(=O)c1cccc(Nc2nccc(Nc3ccc(Oc4cccc(Cl)c4)c(Cl)c3)n2)c1 [GW659008],%Inh,STK16,38%
same,%Inh,STK33,0%
same,%Inh,STK35,0%
same,%Inh,STK36,0%
same,%Inh,STK39,12%
same,%Inh,SYK,1%
same,%Inh,SgK110,0%
same,%Inh,TAK1,0%
same,%Inh,TAOK1,0%
same,%Inh,TAOK2,0%
same,%Inh,TAOK3,0%
same,%Inh,TBK1,7%
same,%Inh,TEC,10%
same,%Inh,TESK1,40%
same,%Inh,TGFBR1; [1],0%
same,%Inh,TGFBR2,12%
same,%Inh,TIE1,12%
same,%Inh,TIE2,1%
same,%Inh,TLK1,0%
same,%Inh,TLK2,0%
O=C(Nc1ccc2c(c1)OCO2)NC1CCN(c2ccnc(Nc3ccc(F)cc3)n2)C1 (stereo not drawn) [GSK1379724],%Inh,STK16,30%
same,%Inh,STK33,0%
same,%Inh,STK35,0%
same,%Inh,STK36,0%
same,%Inh,STK39,10%
same,%Inh,SYK,16%
same,%Inh,SgK110,14%
same,%Inh,TAK1,0%
same,%Inh,TAOK1,0%
same,%Inh,TAOK2,0%
same,%Inh,TAOK3,0%
same,%Inh,TBK1,0%
same,%Inh,TEC,7%
same,%Inh,TESK1,32%
same,%Inh,TGFBR1; [1],28%
same,%Inh,TGFBR2,0%
same,%Inh,TIE1,0%
same,%Inh,TIE2,0%
same,%Inh,TLK1,0%
same,%Inh,TLK2,0%
COC(=O)c1c(-c2ccccc2)c2cc(C(=O)O)ccc2c(=O)n1Cc1ccccc1,%Inh,STK16,22%
same,%Inh,STK33,0%
same,%Inh,STK35,0%
same,%Inh,STK36,5%
same,%Inh,STK39,0%
same,%Inh,SYK,0%
same,%Inh,SgK110,14%
same,%Inh,TAK1,0%
same,%Inh,TAOK1,14%
same,%Inh,TAOK2,20%
same,%Inh,TAOK3,0%
same,%Inh,TBK1,6%
same,%Inh,TEC,0%
same,%Inh,TESK1,0%
same,%Inh,TGFBR1; [1],21%
same,%Inh,TGFBR2,8%
same,%Inh,TIE1,0%
same,%Inh,TIE2,18%
same,%Inh,TLK1,10%
same,%Inh,TLK2,0%
Cc1cc(NCC(c2ccccc2)c2ccccc2)nc(NCc2ccc(C(F)(F)F)cc2)n1 [GW497681],%Inh,STK16,18%
same,%Inh,STK33,0%
same,%Inh,STK35,0%
same,%Inh,STK36,0%
same,%Inh,STK39,0%
same,%Inh,SYK,0%
same,%Inh,SgK110,0%
same,%Inh,TAK1,0%
same,%Inh,TAOK1,0%
same,%Inh,TAOK2,0%
same,%Inh,TAOK3,0%
same,%Inh,TBK1,22%
same,%Inh,TEC,0%
same,%Inh,TESK1,13%
same,%Inh,TGFBR1; [1],22%
same,%Inh,TGFBR2,0%
same,%Inh,TIE1,0%
same,%Inh,TIE2,0%
same,%Inh,TLK1,9%
same,%Inh,TLK2,0%
CCn1c(-c2cccnc2O)nc2cnccc21 [SB-736715],%Inh,STK16,0%
same,%Inh,STK33,0%
same,%Inh,STK35,0%
same,%Inh,STK36,0%
same,%Inh,STK39,0%
same,%Inh,SYK,0%
same,%Inh,SgK110,0%
same,%Inh,TAK1,0%
same,%Inh,TAOK1,0%
same,%Inh,TAOK2,0%
same,%Inh,TAOK3,0%
same,%Inh,TBK1,0%
same,%Inh,TEC,0%
same,%Inh,TESK1,0%
same,%Inh,TGFBR1; [1],0%
same,%Inh,TGFBR2,0%
same,%Inh,TIE1,0%
same,%Inh,TIE2,6%
same,%Inh,TLK1,0%
same,%Inh,TLK2,0%
CCn1c(-c2ccccn2)nc2cnccc21 [SB-736398],%Inh,STK16,0%
same,%Inh,STK33,0%
same,%Inh,STK35,1%
same,%Inh,STK36,0%
same,%Inh,STK39,31%
same,%Inh,SYK,0%
same,%Inh,SgK110,15%
same,%Inh,TAK1,0%
same,%Inh,TAOK1,0%
same,%Inh,TAOK2,33%
same,%Inh,TAOK3,0%
same,%Inh,TBK1,0%
same,%Inh,TEC,0%
same,%Inh,TESK1,0%
same,%Inh,TGFBR1; [1],21%
same,%Inh,TGFBR2,10%
same,%Inh,TIE1,0%
same,%Inh,TIE2,0%
same,%Inh,TLK1,0%
same,%Inh,TLK2,0%
Cc1ccc(-c2cc(-c3c[nH]nc3-c3ccccn3)ccn2)cc1 [GW684088],%Inh,STK16,28%
same,%Inh,STK33,0%
same,%Inh,STK35,0%
same,%Inh,STK36,23%
same,%Inh,STK39,0%
same,%Inh,SYK,21%
same,%Inh,SgK110,2%
same,%Inh,TAK1,15%
same,%Inh,TAOK1,0%
same,%Inh,TAOK2,0%
same,%Inh,TAOK3,0%
same,%Inh,TBK1,26%
same,%Inh,TEC,0%
same,%Inh,TESK1,0%
same,%Inh,TGFBR1; 1 µM,89%
same,%Inh,TGFBR2,77%
same,%Inh,TIE1,0%
same,%Inh,TIE2,13%
same,%Inh,TLK1,24%
same,%Inh,TLK2,10%
Cc1cc(-c2ccc3c(c2)CC[C@@H](N[C@@H](C)c2ccccc2)C3)cnc1N.Cl [GW412617],%Inh,STK16,22%
same,%Inh,STK33,7%
same,%Inh,STK35,10%
same,%Inh,STK36,0%
same,%Inh,STK39,1%
same,%Inh,SYK,35%
same,%Inh,SgK110,0%
same,%Inh,TAK1,42%
same,%Inh,TAOK1,14%
same,%Inh,TAOK2,0%
same,%Inh,TAOK3,14%
same,%Inh,TBK1,11%
same,%Inh,TEC,1%
same,%Inh,TESK1,11%
same,%Inh,TGFBR1; [1],0%
same,%Inh,TGFBR2,20%
same,%Inh,TIE1,35%
same,%Inh,TIE2,0%
same,%Inh,TLK1,4%
same,%Inh,TLK2,0%
